Measured values published in ChEMBL document CHEMBL1201862, “PubChem BioAssay data set” (2004).
Hit rate of the full screen: of about 400,000 compounds, about 3,700 (0.93%) were called active. Not shown: some 3% with an inconclusive outcome. The rule behind the calls is not given here. Many of the other results were omitted from the sample, so actives are more common in it than they were.

Molecular target: T1, Vitamin D3 receptor (Homo sapiens) (UniProt P11473)
T1 sequence (whole entry): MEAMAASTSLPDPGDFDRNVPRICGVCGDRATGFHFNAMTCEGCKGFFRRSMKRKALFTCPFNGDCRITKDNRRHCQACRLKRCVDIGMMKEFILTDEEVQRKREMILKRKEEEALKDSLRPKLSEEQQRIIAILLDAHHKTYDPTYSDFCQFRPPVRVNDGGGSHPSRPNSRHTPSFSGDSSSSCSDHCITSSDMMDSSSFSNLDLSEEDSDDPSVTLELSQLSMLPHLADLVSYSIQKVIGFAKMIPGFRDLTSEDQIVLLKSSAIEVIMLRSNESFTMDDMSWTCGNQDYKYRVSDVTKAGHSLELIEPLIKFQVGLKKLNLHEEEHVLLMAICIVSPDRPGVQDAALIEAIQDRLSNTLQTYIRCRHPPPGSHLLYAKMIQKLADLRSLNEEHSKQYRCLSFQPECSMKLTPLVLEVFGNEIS
Experiment: Inhibitors of the vitamin D receptor (VDR): qHTS. [Related pubchem assays (depositor defined):AID504855]
Assay type: functional

| Structure (SMILES) | Potency |
| --- | --- |
| Cl[Te]1(Cl)OCCO1 | 3.16 µM (active) |
